Source: PubChem BioAssay
Mm-Cpn inhibitor: blocks the Methanococcus maripaludis chaperonin Mm-Cpn | purified Mm-Cpn ATPase, ADP Transcreener TR-FRET | Potency, µM (doses to about 76.9 µM), for the others: at the top dose activity, negative = inhibition, usual class: inhibitors | 330,000 tested, 0.031% active; active means well fitted inhibition curve with a large enough effect; inconclusive means small, poorly fitted or top-dose-only effect; further: potency means the concentration at half of the fitted maximal effect; on the % scale 0 is the no-effect control and ±100 the full control effect; nearly all actives have a fitted effect of over 80% in size
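TR-FRET (320 nm excitation; 590 and 665 nm emission) reports ADP made from 10 uM ATP by 25 nM enzyme; compounds were preincubated 10 min, reaction run 30 min, both at 37°C.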
uPA generation: inhibitors of cell surface uPA generation. Potency, µM (top dose mostly 38.3 µM), without a hit: top-dose activity change, negative = inhibition, most hits filed as inhibitors. cell surface uPA generation assay, qHTS. 330,000 tested, 0.31% active. AID 540303; active means well fitted inhibition curve with a large enough effect; inconclusive means small, poorly fitted or top-dose-only effect; inactive means no such curve, though single readings can be large or run the other way; tested in mouse RAW 264.7 cells; further: potency means the concentration at half of the fitted maximal effect; on the % scale 0 is the no-effect control and ±100 the full control effect; nearly all actives have a fitted effect of over 55% in size
gsp ag: agonists of gsp mutant (McCune-Albright syndrome) | 340,000 tested, 0.13% active | Potency, µM (doses to about 76.9 µM), for the others: at the top dose activation (cAMP increase), most hits filed as activators | gsp mutant cells, cAMP HTRF, 30 min; active means well fitted activation curve with a large enough effect; inconclusive means small, poorly fitted or top-dose-only effect, or another doubt; inactive means no such curve, though single readings can be large or run the other way; cell line not stated here;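 further: phosphodiesterase inhibitor Ro 20-1724 added with compounds to block cAMP breakdown; potency means the concentration at half of the fitted maximal effect; nearly all actives have a fitted effect of over 60% in size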
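Cells stably selected in G418 were plated at 2000/well, grown 16-24 hr, then given compounds in DMSO with the PDE inhibitor […] (300 uM solution added) for 30 min at 37C; cAMP was read by HTRF.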
gsp antagonist: antagonists of gsp mutant (McCune-Albright syndrome). Potency, µM (titrated, usually from 76.9 µM), inactives show at the highest dose activity change, negative = inhibition, hits mostly inhibitors. gsp-mutant cells, cAMP HTRF, 30 min. 340,000 tested, 0.4% active; calls by dose curve; cell line not stated here;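 further: intracellular cAMP measured with PDE inhibitor Ro 20-1724 present during compound exposure; potency means the concentration at half of the fitted maximal effect; on the % scale 0 is the no-effect control and ±100 the full control effect; nearly all actives have a fitted effect of over 65% in size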
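HTRF cAMP measurement after 30 min RT detection following 30 min, 37C compound treatment alongside […] (added as 300 uM solution) in G418-selected cells seeded at 2000/well and grown 16–24 h.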
TSHR antag: human thyrotropin receptor antagonism. P16473. TSHR-expressing cells, TSH-stimulated cAMP HTRF, 2 h; stronger effect = lower value. activity change, negative = inhibition, % at 11.5 µM. 330,000 tested, 0.2% active;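 active means activity change below a set negative limit, meaning inhibition stronger than a set level, cut at about -70% in these data; inconclusive means activity change between two set negative limits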; further: on the % scale 0 is the no-effect control and ±100 the full control effect
Target sequence (P16473 whole entry, looked up): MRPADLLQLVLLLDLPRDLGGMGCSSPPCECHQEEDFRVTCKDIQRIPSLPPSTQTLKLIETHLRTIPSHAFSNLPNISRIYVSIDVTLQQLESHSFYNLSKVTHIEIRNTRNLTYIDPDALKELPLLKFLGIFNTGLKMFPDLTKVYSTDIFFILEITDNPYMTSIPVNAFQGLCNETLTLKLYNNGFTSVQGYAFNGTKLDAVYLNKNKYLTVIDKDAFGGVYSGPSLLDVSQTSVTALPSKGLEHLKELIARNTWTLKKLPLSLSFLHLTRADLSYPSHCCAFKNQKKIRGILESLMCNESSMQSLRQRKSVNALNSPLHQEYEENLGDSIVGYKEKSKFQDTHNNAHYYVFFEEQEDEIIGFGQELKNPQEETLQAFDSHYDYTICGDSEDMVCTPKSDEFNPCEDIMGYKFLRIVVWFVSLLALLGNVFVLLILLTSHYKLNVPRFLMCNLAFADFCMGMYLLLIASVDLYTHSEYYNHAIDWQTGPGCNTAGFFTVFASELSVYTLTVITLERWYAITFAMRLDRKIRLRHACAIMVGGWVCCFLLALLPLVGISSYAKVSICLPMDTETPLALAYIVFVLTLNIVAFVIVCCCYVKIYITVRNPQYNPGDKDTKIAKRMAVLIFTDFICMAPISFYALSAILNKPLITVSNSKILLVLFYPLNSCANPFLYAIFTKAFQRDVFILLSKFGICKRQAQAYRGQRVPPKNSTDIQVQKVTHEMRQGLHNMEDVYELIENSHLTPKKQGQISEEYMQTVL
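Inhibition of cAMP made by TSHR-expressing cells under TSH stimulation (4nM final, EC80; 2 h, 37 deg C) is quantified with a one-step lysis HTRF kit, anti-cAMP cryptate versus cAMP-d2.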
CCT modulator: cytosolic chaperonin activity modulation | purified chaperonin ATPase assay, HTRF ADP detection, 30 min | activity change, % (concentration not given with the values), hits read low | 360,000 tested, 0.3% active | AID 651819; in the data active means activity change below about -30%; further: on the % scale 0 is the no-effect control and ±100 the full control effect
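TRiC (40 or 20 nM final, by batch activity) in 30 mM Tris pH 7.4, 100 mM KCl, 5 mM MgCl2, 1 mM DTT was treated with compound at 76 uM single dose, then 10 uM ATP, 30 min at 37 °C. ADP was read by HTRF Transcreener.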
* hit, by the source's call; ? = inconclusive; nt = no result shown; ! = repeats disagree; [ ] = remark or other dose. A selection: hits, their analogues and other compounds. The true share with any hit is near 1.2%.

SMILES	Mm-Cpn inhibitor	uPA generation	gsp ag	gsp antagonist	TSHR antag	CCT modulator
O=C(NCC1CCCN(C2Cc3ccccc3C2)C1)c1cccs1 (centres undefined)	-1%	-2%	-42%	1%	30	-1
O=C(OCc1cc(=O)n2cc(Br)ccc2n1)C1COc2ccccc2O1 (centres undefined)	-5%	4%	10µM*	-4%	0	-2
COc1ccccc1Nc1cc2cc(Br)ccc2c(=O)[nH]1	nt	3.2µM*	nt	4%	nt	-1
CCC(C(=O)N1CCOCC1)n1nc(C)c2c(C)n(-c3ccccc3)nc2c1=O (centres undefined)	2%	-4%	2%	2%	2	-1
CC1(C)Cc2nc3sc4c(SCC(=O)O)ncnc4c3cc2CO1	0%	2.2µM*	22%	-14%	-11	-1
O=C(Nc1ccc(N2CCOCC2)cc1)C1CCN(S(=O)(=O)c2ccccc2F)CC1	0%	-5%	5%	-4%	3	-3
Fc1ccccc1-c1ccc(/C=N/Nc2nc3ccccc3[nH]2)o1	-4%	4µM*	-27%	40µM*	-1	0
O=C(O)CSc1ncnc2c1oc1ccccc12	-4%	-2%	2%	2%	8	-1
O=C(Nc1cccc(NC(=O)c2cc([N+](=O)[O-])ccc2Cl)n1)c1cc([N+](=O)[O-])ccc1Cl	nt	8.9µM*	34%	-17%	nt	0
CCS(=O)(=O)c1nc(S(=O)(=O)c2ccc(Cl)cc2)c(N2CCCC2)s1	-6%	11%	13µM*	-15%	24	-2
CCOC(=O)C(NC(C)=O)(Nc1ccc(S(=O)(=O)Nc2ncccn2)cc1)C(F)(F)F (centres undefined)	0%	0%	-7%[15.4 µM]	-5%	4	-1
CC(=O)Nc1ccc(NC(=O)C(C)OC(=O)C2CCN(S(=O)(=O)c3ccccc3C(F)(F)F)CC2)cc1 (centres undefined)	-17%	3%	-11%	6%	9	1
O=C(NC1CCCCCC1)c1cc2c(=O)n3ccccc3nc2s1	-5%	-1%	30%[15.4 µM]	8%	-3	-3
Cc1ccc(C(C[N+](=O)[O-])c2c(N)n(C)c(=O)n(C)c2=O)cc1 (centres undefined)	0%	10µM*	11%	8%	4	0
O=C(/C=C/c1ccccc1)c1cc(Br)ccc(=O)c1O	?	-18%	-76%	-12%	-85*	2
CN(Cc1ccon1)C(=O)c1ccc2nc(Cc3cccc(Cl)c3)oc2c1	-3%	-5%	-71%	3%	16	2
COC(=O)c1ccc(N)c(CS(=O)(=O)c2ccc(Cl)cc2)c1	-9%	7%	-36%	-6%	2	2
CC(=O)c1c(C)[nH]c(C(=O)Nc2cccc(S(=O)(=O)N(C)c3ccccc3)c2)c1C	0%	-5%	0%	32µM*	-21	-1
Cc1[nH]c(=O)[nH]c(=O)c1CSc1nnc([C@@H](NC(=O)OC(C)(C)C)C(C)C)o1	0%	6%	-4%	8%	0	1
NC(c1ccccc1)c1ccncc1 (centres undefined)	2%	2%	-112%	4%	6	-43*
O=C(CN(c1ccc(Br)cc1)S(=O)(=O)c1ccc(Cl)c([N+](=O)[O-])c1)NCCc1ccccc1	3%	-1%	14%[15.4 µM]	-14%	16	-4
COc1cc2sc(-c3ccc(S(C)(=O)=O)cc3)c(C(=O)NCc3ccc(C)o3)c2cc1OC	50µM*	-9%	nt	-13%	-16	0
S=c1[nH]nc(C2CCCCC2)n1/N=C/c1ccccc1Cl	0%	-4%	27%[15.4 µM]	40µM*	-8	1
Cc1cccc(NC(=O)C2CCN(S(=O)(=O)c3ccc4c(c3)NC(=O)CO4)CC2)c1	3%	-8%	17%	-9%	-134*	1
COc1cccc(CN(C)C(=O)c2cc(COc3ccc4ncccc4c3)on2)c1	1%	-8%	-6%[15.4 µM]	35µM*	-29	1
CN(C)CCCNc1cc(-c2ccccc2)nc2cc(-c3cccc(F)c3)nn12	1%	5µM*	23%	1%	-13	-4
CNc1nc(-c2ccc3c(c2)CCN3C(=O)c2ccc(F)cc2)cs1	-9%	8%	14%	-3%	1	-1
